Assay results: PubChem BioAssay (EPA / NIEHS)
Active and inactive are the calls of the source. Rule for the calls: active = hit-call score of the fitted dose curve at least 0.9, where 1 is the maximum; inactive = score below 0.9.

What was measured:
Conditions in all cases: mRNA level, 48 h; actives raise or lower the signal
[1] = read-out: Cytochrome P450 (CYP1A1), CYP1A1 (gene 1543); assay: LTEA_HepaRG_CYP1A1: Life Technologies and Expression Analysis (LTEA) Assay for Cytochrome P450 (CYP1A1) using HepaRG (AID 2283454)
Procedure, shortened: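 HepaRG, 48 h post-plating switched to serum-free induction medium; 8-pt conc-response (top 100 uM, half-log, 0.5% DMSO), duplicates, 48 h. Lysis in RLT, TaqMan qRT-PCR for CYP1A1; gain or loss vs DMSO.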

[2] = read-out: CFLAR gene, CFLAR (gene 8837); assay: LTEA_HepaRG_CFLAR: Life Technologies and Expression Analysis (LTEA) Assay for CFLAR gene using HepaRG (AID 2283455)
Procedure, shortened: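 HepaRG cells were plated for 48 h, switched to serum-free induction medium, then exposed in duplicate for 48 h to 8 concentrations (top 100 uM, half-log steps, 0.5% DMSO). CFLAR mRNA was measured by qRT-PCR, normalized to ACTB, GAPDH and POLR2A.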

[3] = read-out: Forkhead box O1 (FOXO1), FOXO1 (gene 2308); assay: LTEA_HepaRG_FOXO1: Life Technologies and Expression Analysis (LTEA) Assay for Forkhead box O1 (FOXO1) using HepaRG (AID 2283456)
Procedure, shortened: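 Differentiated human HepaRG cells in serum-free induction medium were exposed in duplicate for 48 h to eight half-log concentrations (top 100 uM, 0.5% DMSO). FOXO1 mRNA was measured by TaqMan qRT-PCR, normalised to ACTB, GAPDH and POLR2A, and fitted bidirectionally against DMSO.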

[4] = read-out: growth arrest and DNA damage 45 (GADD45A), GADD45A (gene 1647); assay: LTEA_HepaRG_GADD45A: Life Technologies and Expression Analysis (LTEA) Assay for growth arrest and DNA damage 45 (GADD45A) using HepaRG (AID 2283458)
Procedure, shortened: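 Differentiated HepaRG cells were exposed in duplicate for 48 h in serum-free induction medium to 8-point half-log concentrations up to 100 uM in 0.5% DMSO. GADD45A mRNA was measured by TaqMan qRT-PCR, normalized to ACTB, GAPDH and POLR2A, with bidirectional fitting versus DMSO.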

[5] = read-out: Forkhead box O3 (FOXO3), FOXO3 (gene 2309); assay: LTEA_HepaRG_FOXO3: Life Technologies and Expression Analysis (LTEA) Assay for Forkhead box O3 (FOXO3) using HepaRG (AID 2283459)
Procedure, shortened: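 Differentiated human HepaRG cells in serum-free induction medium were exposed in duplicate for 48 h to eight half-log concentrations up to 100 uM in 0.5% DMSO. FOXO3 mRNA was quantified by qRT-PCR, normalized to ACTB, GAPDH and POLR2A, with bidirectional fitting versus DMSO.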

[6] = read-out: ABC Transporter (ABCB1), ABCB1 (gene 5243); assay: LTEA_HepaRG_ABCB1: Life Technologies and Expression Analysis (LTEA) Assay for ABC Transporter (ABCB1) using HepaRG (AID 2283460)
Procedure, shortened: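 Differentiated human HepaRG cells, plated 48 h then switched to serum-free induction medium, were exposed in duplicate to eight half-log concentrations up to 100 uM in 0.5% DMSO for 48 h. ABCB1 mRNA was measured by TaqMan qRT-PCR, normalized to ACTB/GAPDH/POLR2A.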

[7] = read-out: growth arrest and DNA damage 45 (GADD45B), GADD45B (gene 4616); assay: LTEA_HepaRG_GADD45B: Life Technologies and Expression Analysis (LTEA) Assay for growth arrest and DNA damage 45 (GADD45B) using HepaRG (AID 2283461)
Procedure, shortened: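 HepaRG, ~100,000 cells/well, 48 h plating; serum-free induction medium; cpd 100 uM top, half-log x8, 0.5% DMSO, duplicate, 48 h; lysis in RLT, RNA isolation, qRT-PCR; norm ACTB/GAPDH/POLR2A; bidirectional fit vs DMSO.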

[8] = read-out: ABC Transporter (ABCC3), ABCC3 (gene 8714); assay: LTEA_HepaRG_ABCC3: Life Technologies and Expression Analysis (LTEA) Assay for ABC Transporter (ABCC3) using HepaRG (AID 2283462)
Procedure, shortened: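 Human HepaRG, 48 h dosing, 8-pt half-log series from 100 uM, 0.5% DMSO vehicle, duplicates. ABCC3 mRNA by TaqMan qRT-PCR, housekeeping-normalized; bidirectional curve fit vs DMSO.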

[9] = read-out: ABC Transporter (ABCB11), ABCB11 (gene 8647); assay: LTEA_HepaRG_ABCB11: Life Technologies and Expression Analysis (LTEA) Assay for ABC Transporter (ABCB11) using HepaRG (AID 2283463)
Procedure, shortened: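 Differentiated human HepaRG cells were exposed for 48 h in serum-free induction medium to eight half-log concentrations up to 100 uM in 0.5% DMSO. ABCB11 mRNA was quantified by qRT-PCR, normalized to ACTB, GAPDH and POLR2A, and fitted bidirectionally versus DMSO.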

[10] = read-out: ABC Transporter (ABCC2), ABCC2 (gene 1244); assay: LTEA_HepaRG_ABCC2: Life Technologies and Expression Analysis (LTEA) Assay for ABC Transporter (ABCC2) using HepaRG (AID 2283464)
Procedure, shortened: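 HepaRG, 48 h post-plating; serum-free induction medium; cpd 8-pt, 100 uM top, half-log, 0.5% DMSO, duplicate, 48 h. Readout: ABCC2 mRNA by qRT-PCR, norm. ACTB/GAPDH/POLR2A. Bidirectional fit vs DMSO baseline.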

[11] = read-out: ATP-citrate lyase (ACLY), ACLY (gene 47); assay: LTEA_HepaRG_ACLY: Life Technologies and Expression Analysis (LTEA) Assay for ATP-citrate lyase (ACLY) using HepaRG (AID 2283466)
Procedure, shortened: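 Differentiated human HepaRG cells in serum-free induction medium exposed 48 h, in duplicate, to eight half-log concentrations from 100 uM top in 0.5% DMSO; ACLY mRNA measured by qRT-PCR, normalized to ACTB, GAPDH, POLR2A, fitted bidirectionally versus DMSO.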

[12] = read-out: Peroxisomal acyl-coenzyme A oxidase 1 (ACOX1) gene, ACOX1 (gene 51); assay: LTEA_HepaRG_ACOX1: Life Technologies and Expression Analysis (LTEA) Assay for Peroxisomal acyl-coenzyme A oxidase 1 (ACOX1) gene using HepaRG (AID 2283467)
Procedure, shortened: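 Differentiated human HepaRG cells were exposed in duplicate for 48 h in serum-free induction medium to eight half-log concentrations up to 100 uM in 0.5% DMSO. ACOX1 mRNA was then quantified by TaqMan qRT-PCR, normalized to ACTB, GAPDH and POLR2A.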

[13] = read-out: Bcl-2 (BAD) gene, BAD (gene 572); assay: LTEA_HepaRG_BAD: Life Technologies and Expression Analysis (LTEA) Assay for Bcl-2 (BAD) gene using HepaRG (AID 2283469)
Procedure, shortened: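 Differentiated human HepaRG cells in serum-free induction medium were exposed in duplicate for 48 h to eight concentrations (top 100 uM, half-log steps, 0.5% DMSO). BAD mRNA was quantified by qRT-PCR normalised to ACTB, GAPDH and POLR2A, with bidirectional fitting versus DMSO.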

[14] = read-out: Bcl-2 (BAX) gene, BAX (gene 581); assay: LTEA_HepaRG_BAX: Life Technologies and Expression Analysis (LTEA) Assay for Bcl-2 (BAX) gene using HepaRG (AID 2283470)
Procedure, shortened: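 Differentiated human HepaRG cells, plated 48 h then switched to serum-free induction medium, were exposed 48 h to 8 half-log concentrations up to 100 uM in 0.5% DMSO; BAX mRNA measured by qRT-PCR, normalized to ACTB, GAPDH, POLR2A.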

[15] = read-out: adenosine kinase (ADK) gene, ADK (gene 132); assay: LTEA_HepaRG_ADK: Life Technologies and Expression Analysis (LTEA) Assay for adenosine kinase (ADK) gene using HepaRG (AID 2283471)
Procedure, shortened: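 Differentiated HepaRG cells dosed 48 h in serum-free induction medium, 0.5% DMSO vehicle, eight half-log concentrations from 100 uM, in duplicate. ADK mRNA by TaqMan qRT-PCR normalised to ACTB, GAPDH, POLR2A; bidirectional fit versus DMSO.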

[16] = read-out: Alpha-fetoprotein (AFP) gene, AFP (gene 174); assay: LTEA_HepaRG_AFP: Life Technologies and Expression Analysis (LTEA) Assay for Alpha-fetoprotein (AFP) gene using HepaRG (AID 2283472)
Procedure, shortened: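 Human HepaRG cells plated 48 h, then switched to serum-free induction medium and exposed in duplicate for 48 h to 8-point half-log series from 100 uM in 0.5% DMSO. AFP mRNA by qRT-PCR, normalized to ACTB, GAPDH, POLR2A; bidirectional fit versus DMSO.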

[17] = read-out: BCL2L11 (gene 10018); assay: LTEA_HepaRG_BCL2L11: Life Technologies and Expression Analysis (LTEA) Assay for Bcl-2 (BCL2L11) gene using HepaRG (AID 2283473)
Procedure, shortened: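 Read-out is BCL2L11 transcript level by qRT-PCR, normalized to three housekeeping genes and fitted bidirectionally against 0.5% DMSO vehicle. HepaRG cells received chemicals for 48 h in serum-free induction medium, 100 uM down in half-log dilutions.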

[18] = read-out: Alkaline Phosphatase, Placental (ALPP) gene, ALPP (gene 250); assay: LTEA_HepaRG_ALPP: Life Technologies and Expression Analysis (LTEA) Assay for Alkaline Phosphatase, Placental (ALPP) gene using HepaRG (AID 2283468)
Procedure, shortened: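 HepaRG, 48 h plating then 48 h dosing, serum-free induction medium, 0.5% DMSO. 8 conc, half-log, max 100 uM, duplicates. Endpoint: ALPP transcript by qRT-PCR, housekeeping-normalized; gain or loss fitted vs DMSO.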

Measured: AC50

CSc1nc(NC(C)C)nc(NC(C)C)n1
active: [1] 22.4 µM | [6] 3.25 µM | [9] 56.7 µM | [16] 50 µM
not listed: [18]
inactive: all other assays above

C#CCC1=C(C)C(OC(=O)C2C(C=C(C)C)C2(C)C)CC1=O (centres undefined)
active: [1] 49.8 µM | [10] 19.6 µM | [16] 81.1 µM
inactive: all other assays above

CCc1cccc(C)c1N(C(=O)CCl)C(C)COC (centres undefined)
active: [1] 62.6 µM | [16] 77.1 µM
not listed: [11]
inactive: all other assays above

S=C1NCCN1
active: [12] 232 nM | [15] 12.6 µM
not listed: [11]
inactive: all other assays above
